Compounds without any hit were thinned out: in the full panel of roughly 79,000, 15% have a hit. A number with no mark means an inactive call. Active and inactive are the calls of the source. Rule as the data show it: active = growth inhibition above about 70%; inactive = the rest.

Test [1] can be described thus: NCI Yeast Anticancer Drug Screen. Data for the rad50 strain (AID 155).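 Also: 0% = growth of vehicle-only cultures of the same strain.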 Conditions: S. cerevisiae rad50 strain growth inhibition, hits give high values. In outline: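 Readout: growth inhibition relative to vehicle-treated cultures. Compound exposure was carried out in a genetically defined yeast strain deficient in DNA damage repair.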
Test [2] is described as follows: NCI Yeast Anticancer Drug Screen. Data for the mec2-1 strain (AID 157). Conditions: S. cerevisiae mec2-1 strain, hits give high values. In outline: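 Cells of the genetically defined mec2-1 yeast strain are incubated with test compound. Inhibition of growth is calculated against vehicle-treated controls.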
Test [3] in a line: NCI Yeast Anticancer Drug Screen. Data for the sgs1 mgt1 strain (AID 161).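 Also: 0% = growth of cultures given vehicle only.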 Conditions: S. cerevisiae sgs1 mgt1 strain, hits give high values. An outline of the steps: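 Test agents were incubated with a DNA-repair-mutant yeast strain. Growth was then read and compared against vehicle-treated controls.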
A short description of test [4]: NCI Yeast Anticancer Drug Screen. Data for the cln2 rad14 strain (AID 165).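 Also: 0% = growth equal to vehicle treated cultures.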 Conditions: S. cerevisiae cln2 rad14 strain, hits give high values. In outline: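 The screen exposed genetically defined yeast (cln2 rad14) to test compounds and scored growth inhibition relative to vehicle-treated controls.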
Test [5] in a line: NCI Yeast Anticancer Drug Screen. Data for the bub3 strain (AID 167). Conditions: S. cerevisiae bub3 mutant strain, hits give high values. An outline of the steps:
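Readout: yeast growth inhibition, expressed relative to vehicle-only wells. The test organism is a mutant strain from a panel with lesions in DNA repair or checkpoint genes.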

The nature of test [6]: NCI Yeast Anticancer Drug Screen. Data for the mlh1 rad18 strain (AID 175). Conditions: S. cerevisiae mlh1 rad18 strain growth inhibition, hits give high values. An outline of the steps:
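Compound-treated yeast growth, normalised to vehicle controls. Strain bears defined DNA repair mutations.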

Setting [7] is: at 5.0 µM (retest, dose inferred, filed as 0.5).
[8] abbreviates: at 50.0 µM (retest, dose inferred, filed as 5.0).

For `CCCCCC(CN(C)C)C(O)/C=C\c1ccccc1` (configuration not stated), the growth inhibition in test [1] (setting [7]) was 0%; in test [1] (setting [8]), -8%; in test [1] (at 50.0 µM), 74.7% (active); in test [2] (setting [7]), -1%; in test [2] (setting [8]), -4%; in test [2] (at 50.0 µM) it was 48.6%. Also, the growth inhibition in test [3] (setting [7]) was -10%; in test [3] (setting [8]) it was -22%; in test [3] (at 50.0 µM) it was 72.1% (active); in test [4] (setting [7]), -1%; in test [4] (setting [8]), -6%; in test [4] (at 50.0 µM), 4.9%. The growth inhibition in test [5] (setting [7]) was -2%; in test [5] (setting [8]) it was -10%; in test [5] (at 50.0 µM) it was 1.6%; in test [6] (setting [7]), 8%; in test [6] (setting [8]), -9%; in test [6] (at 50.0 µM) it was 68.5%.
As for `O=C(CCBr)NC(=O)Oc1cccc2ccccc12`, the growth inhibition in test [1] (setting [7]) was 1%; in test [1] (setting [8]) it was 17%; in test [1] (at 50.0 µM) it was 87.2% (active); in test [2] (setting [7]), 1%; in test [2] (setting [8]), 29%; in test [2] (at 50.0 µM), 97.2% (active). In addition, the growth inhibition in test [3] (setting [7]) is 5%; in test [3] (setting [8]), 55%; in test [3] (at 50.0 µM) it was 91.3% (active); in test [4] (setting [7]) it was 4%; in test [4] (setting [8]), 11%; in test [4] (at 50.0 µM) it was 28.1%. In addition, the growth inhibition is -8% in test [5] (setting [7]); 18% in test [5] (setting [8]); 85.6% (active) in test [5] (at 50.0 µM); 2% in test [6] (setting [7]); 65% in test [6] (setting [8]); 95.3% (active) in test [6] (at 50.0 µM).
`CC(=O)N1C(c2[nH]c3ccccc3c2-c2ccccc2)CCN1c1ccccc1` (configuration not stated): the growth inhibition in test [1] (setting [7]) is -12%; in test [1] (setting [8]) it was 74% (active); in test [1] (at 50.0 µM) it was 64.1%; in test [2] (setting [7]) it was -2%; in test [2] (setting [8]), 51%; in test [2] (at 50.0 µM) it was 54.7%. The growth inhibition was 14% in test [3] (setting [7]); 87% (active) in test [3] (setting [8]); 83.2% (active) in test [3] (at 50.0 µM); 7% in test [4] (setting [7]); 73% (active) in test [4] (setting [8]); 69.9% in test [4] (at 50.0 µM). Further, the growth inhibition is -5% in test [5] (setting [7]); 87% (active) in test [5] (setting [8]); 63.2% in test [5] (at 50.0 µM); -9% in test [6] (setting [7]); 83% (active) in test [6] (setting [8]); 71% (active) in test [6] (at 50.0 µM).
Regarding `O=[N+]([O-])c1ccccc1C1CN=NN1c1ccccc1` (configuration not stated), the growth inhibition was -9% in test [1] (setting [7]); 47% in test [1] (setting [8]); -0.9% in test [1] (at 50.0 µM); -2% in test [2] (setting [7]); 25% in test [2] (setting [8]); 17.9% in test [2] (at 50.0 µM). The growth inhibition in test [3] (setting [7]) is -1%; in test [3] (setting [8]) it was 33%; in test [3] (at 50.0 µM), 38.2%; in test [4] (setting [7]), -14%; in test [4] (setting [8]), 32%; in test [4] (at 50.0 µM) it was -11.3%. The growth inhibition is -3% in test [5] (setting [7]); 61% in test [5] (setting [8]); 85.5% (active) in test [5] (at 50.0 µM); 0% in test [6] (setting [7]); 37% in test [6] (setting [8]); 24.9% in test [6] (at 50.0 µM).
Consider `O=c1oc(-c2cccc(C(Cl)Cl)c2)ns1`, for which the growth inhibition was 7% in test [1] (setting [7]); 99% (active) in test [1] (setting [8]); 98.2% (active) in test [1] (at 50.0 µM); 5% in test [2] (setting [7]); 100% (active) in test [2] (setting [8]); 99.1% (active) in test [2] (at 50.0 µM). Besides, the growth inhibition was 12% in test [3] (setting [7]); 100% (active) in test [3] (setting [8]); 99.2% (active) in test [3] (at 50.0 µM); 2% in test [4] (setting [7]); 99% (active) in test [4] (setting [8]); 69% in test [4] (at 50.0 µM). Also, the growth inhibition in test [5] (setting [7]) is 3%; in test [5] (setting [8]), 99% (active); in test [5] (at 50.0 µM) it was 97.7% (active); in test [6] (setting [7]) it was 13%; in test [6] (setting [8]) it was 99% (active); in test [6] (at 50.0 µM), 99.1% (active).
In the case of `OC1(c2ccccc2)c2ccccc2C(O)(c2ccccc2)c2cc3c(cc21)CCCC3` (configuration not stated), the growth inhibition in test [1] (setting [7]) was 81% (active); in test [1] (setting [8]), 96% (active); in test [1] (at 50.0 µM), 96.8% (active); in test [2] (setting [7]) it was 28%; in test [2] (setting [8]), 98% (active); in test [2] (at 50.0 µM), 97.5% (active). Moreover, the growth inhibition in test [3] (setting [7]) was 17%; in test [3] (setting [8]), 98% (active); in test [3] (at 50.0 µM), 97.7% (active); in test [4] (setting [7]), -3%; in test [4] (setting [8]) it was 97% (active); in test [4] (at 50.0 µM), 97.7% (active). The growth inhibition in test [5] (setting [7]) is 17%; in test [5] (setting [8]), 98% (active); in test [5] (at 50.0 µM), 96% (active); in test [6] (setting [7]) it was 51%; in test [6] (setting [8]) it was 96% (active); in test [6] (at 50.0 µM) it was 96.8% (active).
Consider `c1ccc(N=c2sc3ccccc3sc2=Nc2ccccc2)cc1`, for which the growth inhibition was 94% (active) in test [1] (setting [7]); 32% in test [1] (setting [8]); 51% in test [1] (at 50.0 µM); 56% in test [2] (setting [7]); 50% in test [2] (setting [8]); 32.4% in test [2] (at 50.0 µM). Further, the growth inhibition in test [3] (setting [7]) is 71% (active); in test [3] (setting [8]), 60%; in test [3] (at 50.0 µM), 21.8%; in test [4] (setting [7]), 96% (active); in test [4] (setting [8]) it was 69%; in test [4] (at 50.0 µM), 59.5%. In addition, the growth inhibition in test [5] (setting [7]) was 93% (active); in test [5] (setting [8]), 76% (active); in test [5] (at 50.0 µM), 31.7%; in test [6] (setting [7]), 93% (active); in test [6] (setting [8]) it was 56%; in test [6] (at 50.0 µM), -16%.
With `CN(C)C1=NC2=S(SC(Nc3ccccc3)=N2)S1` (configuration not stated), the growth inhibition was -4% in test [1] (setting [7]); 15% in test [1] (setting [8]); 10.8% in test [1] (at 50.0 µM); -7% in test [2] (setting [7]); 33% in test [2] (setting [8]); -1% in test [2] (at 50.0 µM). Also, the growth inhibition is 10% in test [3] (setting [7]); 28% in test [3] (setting [8]); -19.1% in test [3] (at 50.0 µM); 10% in test [4] (setting [7]); 24% in test [4] (setting [8]); -0.75% in test [4] (at 50.0 µM). The growth inhibition was 3% in test [5] (setting [7]); 20% in test [5] (setting [8]); 44% in test [5] (at 50.0 µM); 24% in test [6] (setting [7]); 43% in test [6] (setting [8]); -7.4% in test [6] (at 50.0 µM).
As for `CC1=NN(c2nc(N)nc(NS(=O)(=O)c3cc(C)c(Cl)cc3S)n2)C(C)(C)C1`, the growth inhibition in test [1] (setting [7]) was 29%; in test [1] (setting [8]) it was 13%; in test [1] (at 50.0 µM) it was 9.1%; in test [2] (setting [7]), -1%; in test [2] (setting [8]), -12%; in test [2] (at 50.0 µM), -9.55%. The growth inhibition in test [3] (setting [7]) was -2%; in test [3] (setting [8]), 9%; in test [3] (at 50.0 µM), 35.9%; in test [4] (setting [7]), 4%; in test [4] (setting [8]), 10%; in test [4] (at 50.0 µM), 46.2%. Further, the growth inhibition in test [5] (setting [7]) was 11%; in test [5] (setting [8]) it was -17%; in test [5] (at 50.0 µM), 9.85%; in test [6] (setting [7]), -3%; in test [6] (setting [8]), 4%; in test [6] (at 50.0 µM) it was 20%.

The values above are taken from PubChem BioAssay (NCI).
